Calls of active or inactive are those of the source. How the source made its calls: active means hit-call score of the fitted dose curve at least 0.9, where 1 is the maximum; inactive means score below 0.9.
What follows are molecules tested on CYP3A5 (gene 1577) (assay: LTEA_HepaRG_CYP3A5: Life Technologies and Expression Analysis (LTEA) Assay for CYP3A5 using HepaRG (AID 2283493)). Conditions: mRNA level, 48 h; actives raise or lower the signal.
Procedure: LTEA_HepaRG is a cell based, multiplexed-readout assay that uses HepaRG, a human liver cell line, with measurements taken at 48 hours after chemical dosing on a 96-well plate.LTEA_HepaRG_CYP3A5 is one of 102 assay component(s) measured in the LTEA HepaRG cell culture assay. It is a marker of NR mediated metabolism.Data from the assay component LTEA_HepaRG_CYP3A5 was analyzed into 1 endpoint. This assay endpoint, LTEA_HepaRG_CYP3A5, was analyzed with bidirectional fitting relative to DMSO as the negative control and baseline of activity. Using a type of inducible reporter, measures of mRNA induction for gain or loss-of-signal activity can be used to understand regulation of transcription factor activity. To generalize the intended target to other relatable targets, this assay endpoint is annotated to the cyp intended target family, where the subfamily is xenobiotic metabolism.
A total of 1060 chemcials from the ToxCast library were tested in eight-point concentration-response experiments. Cell culture and cytotoxicity assays were conducted at Thermo Fisher Scientific's Custom Services facility (Madison, WI). A single lot of human HepaRG cells (Thermo Fisher Scientific, Frederick, MD) was used for the cell culture experiments. 96-well format collagen type I coated plates of human HepaRG cells were prepared using established methods. Briefly, cryopreserved HepaRG cells were thawed, plated at a density of approximately 100,000 cells/well in HepaRG Thaw, Plate, and General Purpose media (HPRG770, Thermo Fisher Scientific), and incubated for 48 hours. 0.5% DMSO was selected as vehicle control to balance the requisite need of DMSO in HepaRG cultures to maintain differentiation (for example, baseline metabolism, proportions of hepatocytes vs. cholangiocytes), while enabling further hepatic receptor pathway activation (for example, PXR and CAR) in response to chemical exposure. 48 hours after plating, the culture medium was replaced with HepaRG Serum-Free Incudtion Media. Cells were exposed to each test chemical in duplicate and maintained in CO2 incubators for another 48 hours. Chemical plates were thawed to room temperature and 200x concentrations of treatment groups were prepared. 8-point conentration-reponse curves were made with the highest exposure at 100 uM, followed by half-log dilutions, all in 0.5% DMSO. Each test plate contained variouse controls, induction positive controls (1mM phenobarbital), cytotoxicity positive controls ([…] aflatoxin B1), vehicle controls (0.5% DMSO), and total lysis controls (0.5% DMSO). Cell morphology images were taken using an Essen IncuCyte FLR automated microscope, with six 96-well plates imaged in about 24 minutes. Images were captured and exported and JPEG files. Spent culture media was transfered to black-well plates for the LDH assay, and remaining media was sorted at -80 C for later use. Cells were treated with RLT buffer and frozen until shipped for gene expression analysis. Total RNA was isolated from the cell suspension in 75 uL of Buffer RLT (Qiagen, Germantown, MD 20874) by Quintiles/Expression Analysis (Durham, NC) using a custom isolation procedure. Total RNA from each plate well was transferred to a preamplification plate. Fluidigm's 96.96 Dynamic ArrayTM (Fluidigm, Amsterdam, the Netherlands) technology was used for gene expression analyses by quantitative reverse transcription polymerase chain reaction (qRT-PCR, performed by Quintiles/Expression Analysis, Durham, NC)89. Standard TaqManTM Assays (Applied Biosystems/ThermoFisher Scientific, Foster City, CA) were used to assess the expression of 93 genes selected based on their selectivity and sensitivity to important hepatic receptors known to be modulated by environmental chemicals; importance in human hepatocyte functionality; and hepatotoxicity. […]

Q: `CCOC(=O)C(C)Oc1ccc(Oc2nc3ccc(Cl)cc3o2)cc1` (stereo not given) was tested. Which outcome did it give?
A: inactive

Q: With `C#C[C@]1(O)CC[C@H]2[C@@H]3CCC4=CC(=O)CC[C@@H]4[C@H]3CC[C@@]21CC` as the molecule, how does the outcome read?
A: inactive

Q: Which outcome does the source give for `C[C@]12C[C@H](O)[C@H]3[C@@H](CCC4=CC(=O)CC[C@@]43C)[C@@H]1CC[C@@H]2C(=O)CO` here?
A: inactive

Q: How did the outcome turn out when `c1ccc(Nc2ccccc2)cc1` was run?
A: inactive

Q: For `CCCCC(CC)CN1C(=O)C2C3C=CC(C3)C2C1=O` (stereo not given), which outcome is on record?
A: inactive

Q: For `c1ccc2[nH]c(-c3cscn3)nc2c1`, which outcome is on record?
A: inactive

Q: For `CCCCOC(=O)C(C)Oc1ccc(Oc2ccc(C(F)(F)F)cn2)cc1` (stereo not given), which outcome is on record?
A: inactive

Q: For `O=C(O)C1(C(=O)Nc2ccc(Cl)cc2Cl)CC1`, which outcome is on record?
A: inactive

Q: With `CN(C)C(=O)Nc1ccc(Cl)c(Cl)c1` as the molecule, how does the outcome read?
A: inactive

Q: Which AC50 does the source give for `CC(=O)S[C@@H]1CC2=CC(=O)CC[C@]2(C)[C@H]2CC[C@@]3(C)[C@@H](CC[C@@]34CCC(=O)O4)[C@H]12` here?
A: 50 µM (active)

Q: With `O=C(c1ccc(O)cc1O)c1ccc(O)cc1O` as the molecule, how does the outcome read?
A: inactive

Q: `CCOC(=O)c1ccc(O)cc1` was tested. Which outcome did it give?
A: inactive

Q: For `Cc1nn(C)c(Oc2ccccc2)c1C=NOCc1ccc(C(=O)OC(C)(C)C)cc1`, which AC50 is on record?
A: 9.26 µM (active)

Q: For `CCCCCOC(=O)COc1cc(N2C(=O)C3=C(CCCC3)C2=O)c(F)cc1Cl`, which outcome is on record?
A: inactive

Q: For `COC(=O)c1ccc(I)cc1S(=O)(=O)NC(=O)Nc1nc(C)nc(OC)n1`, which outcome is on record?
A: inactive

Q: For `O=C(O)c1ccccc1`, which outcome is on record?
A: inactive

Q: With `CC1(C)C(C=C(Cl)Cl)C1C(=O)OCc1cccc(Oc2ccccc2)c1` (stereo not given) as the molecule, how does the outcome read?
A: inactive

Q: With `CCN(CC)C(=O)c1cccc(C)c1` as the molecule, how does the outcome read?
A: inactive

Q: With `N#CSCSc1nc2ccccc2s1` as the molecule, how does the outcome read?
A: inactive

Q: Which outcome does the source give for `O=C(c1ccccc1)C1CCCCC1` here?
A: inactive

Q: For `CCCCOC(=O)[C@@H](C)Oc1ccc(Oc2ccc(C(F)(F)F)cn2)cc1`, which outcome is on record?
A: inactive

Q: For `CCCOC(=O)NCCCN(C)C`, which outcome is on record?
A: inactive

Q: `C=CCOC(Cn1ccnc1)c1ccc(Cl)cc1Cl` (stereo not given) was tested. Which AC50 did it give?
A: 79.6 µM (active)

Q: For `CC(=O)[C@H]1CC[C@H]2[C@@H]3CCC4=CC(=O)CC[C@]4(C)[C@H]3CC[C@]12C`, which AC50 is on record?
A: 84.6 µM (active)

Q: `CCCCC(CC)COC(=O)c1ccccc1C(=O)O` (stereo not given) was tested. Which outcome did it give?
A: inactive

Q: How did the outcome turn out when `CCC(C)OC(=O)N1CCCCC1CCO` (stereo not given) was run?
A: inactive

Q: How did the AC50 turn out when `S=C([S-])NCCNC(=S)[S-].[Mn+2]` was run?
A: 3.47 µM (active)

Q: For `CCN(Cc1c(F)cccc1Cl)c1c([N+](=O)[O-])cc(C(F)(F)F)cc1[N+](=O)[O-]`, which outcome is on record?
A: inactive

Q: `CCOC(=O)C(C)Oc1ccc(Oc2cnc3cc(Cl)ccc3n2)cc1` (stereo not given) was tested. Which AC50 did it give?
A: 0.628 µM (active)

Q: `COCCO` was tested. Which outcome did it give?
A: inactive

Q: For `CCCOC(=O)c1ccc(C(=O)OCCC)nc1`, which outcome is on record?
A: inactive

Q: Which outcome does the source give for `OB(O)O` here?
A: inactive

Q: With `CCCCOCCOCCOCc1cc2c(cc1CCC)OCO2` as the molecule, how does the outcome read?
A: inactive

Q: For `CCCN(CCC)c1c([N+](=O)[O-])cc(C(F)(F)F)c(N)c1[N+](=O)[O-]`, which outcome is on record?
A: inactive

Q: Which outcome does the source give for `C#CCOC(=O)[C@@H](C)Oc1ccc(Oc2ncc(Cl)cc2F)cc1` here?
A: inactive

Q: Which outcome does the source give for `COc1c(Cl)ccc(Cl)c1C(=O)O` here?
A: inactive

Q: For `COC(=O)c1ccccc1C(=O)O`, which outcome is on record?
A: inactive

Q: `O=C(Nc1ccc([N+](=O)[O-])cc1Cl)c1cc(Cl)ccc1O` was tested. Which AC50 did it give?
A: 7.24 µM (active)

Q: Which outcome does the source give for `CCOC(=O)COc1cc(-n2ncc(C(F)(F)F)c(C)c2=O)c(F)cc1Cl` here?
A: inactive

Q: `CCSC(=O)N(CC(C)C)CC(C)C` was tested. Which outcome did it give?
A: inactive
